This note sets out measurements from PubChem BioAssay (NCI).

Molecules are shown by their SMILES. The panel holds about 83,000 compounds, 20% with a hit somewhere; the sample as a whole holds those more often.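 Method: cells in 96-well plates; compound added at one concentration; 48 h incubation; percent growth measured; values under 10 scored active.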 Unmarked numbers belong to inactive results. Activity calls are given as the source filed them.

The first assay relates to BT-549 breast. The assay is described as follows: NCI-60 one-dose screen, 48 h (100 = growth as untreated, 0 = no growth, -100 = all killed). The note with it: 10 µM unless noted.
Turning to `COc1cc2cc(Oc3ccc(NC(=O)Nc4ccc(Cl)c(C(F)(F)F)c4)cc3)c(C)nc2cc1OCCN1CCCCC1`, the growth was 71.7%.

Take `COc1ccc(/C=C2\SC(=O)N(CN3CCN(c4cc5c(cc4F)c(=O)c(C(=O)O)cn5C4CC4)CC3)C2=O)cc1`: the growth was 86.4%.

For `CCCCC/C=C\C/C=C/CCCCCCCCNC(=O)Nc1ccc([N+](=O)[O-])cc1`, the growth was 109%.

Consider `COc1ccc(/C=C/C(=O)N2CCC(O)CC2)cc1OC1CCCC1`, for which the growth is 117%.

As to `O=C(c1ccccc1)C(Br)C(Br)c1cccc([N+](=O)[O-])c1` (stereo not drawn), the growth was 74.8%.

Take `CCOC(=O)c1cnn(CC(O)c2ccc(F)cc2)c1NC(=O)Nc1ccccc1F` (stereo not drawn): the growth was 80.1%.

For the compound `CC1CCCCN1S(=O)(=O)c1ccc(CN=C=S)cc1` (stereo not drawn), the growth was 76%.

Regarding `COc1ccc(OC)c(/C=C2\Oc3cc(O)ccc3C2=O)c1`, the growth is 79.8%.

`CCCCC1COc2cccc3c(SCC(=O)N(C)c4cccc5ccccc45)cc[n+]1c23` (stereo not drawn): the growth was 102%.

Take `Brc1ccc(Br)nn1`: the growth was -69.7% (active).

Take `Cn1c2ccccc2c2nn(Cc3ccccc3)c(=O)nc21`: the growth is 110%.

Take `COc1ccc(/C=N/NC(=O)c2cnn3c2NC(c2ccccc2)C3)cc1OC1CCCC1` (stereo not drawn): the growth is 93.3%.

Turning to `CCOC(=O)c1[nH]c2cc(Cl)ccc2c1[C@@H](C(=O)NC(C)(C)C)N(CC)C(=O)CCCCC#Cc1cccc2c1CN(C1CCC(=O)NC1=O)C2=O` (stereo partly drawn), the growth is 3.98% (active).

`Nc1nc(N)c(N=Nc2c(Br)cc(S(N)(=O)=O)cc2Br)c(N)n1`: the growth was 100%.

Consider `O=C1/C(=C/c2ccc([N+](=O)[O-])cc2)Oc2ccc(O)cc21`, for which the growth was 96.5%.

As to `COc1ccc(/C=N\N2CCOCC2)cc1OC1CCCC1`, the growth was 83.8%.

As for `O=C(Nc1ccccc1O)c1ccc(NS(=O)(=O)c2cccc3cccnc23)cc1`, the growth was 55.6%.

As for `COc1cc(/C=N/NC(=O)c2cnn3c2NC(c2ccccc2)C3)cc(OC)c1OC` (stereo not drawn), the growth was 60.2%.

Regarding `O=S(=O)(Nc1ccccc1Cl)c1ccc(-c2cnc(C3CC3)o2)cc1`, the growth is 49.5%.

Take `Cn1c2c(cc(S(=O)(=O)c3ccccc3)c1=O)CCc1c-2cnn1-c1cccc(Cl)c1`: the growth was 92.4%.

Turning to `Fc1c[c-]c(-c2ccccn2)c(F)c1.Fc1c[c-]c(-c2ccccn2)c(F)c1.[Cl][Pt+].[Cl][Pt+].c1ccc([PH+](C[PH+](c2ccccc2)c2ccccc2)c2ccccc2)cc1`, the growth is 15.8%.

With `CCOC(=O)n1cc(C2=C(c3cn(C)c4ccccc34)COC2=O)c2ccccc21`, the growth was 26.8%.

`CSC1=CC(=O)c2ccccc2C1=O`: the growth is 92.3%.

`Cc1c(C(=O)Nc2nc(-c3ccccc3)cs2)nnn1-c1ccccc1Br`: the growth is 35.5% [50 µM].

In the case of `COc1ccc(/C=N/OCC(O)CNCc2ccccc2)cc1OC1CCCC1` (stereo not drawn), the growth was 90.9%.

As to `O=C(N/N=C/c1ccc(OC(F)F)c(OC2CCCC2)c1)c1cnn2c1NC(c1ccccc1)C2` (stereo not drawn), the growth was 73.4%.

For `Nc1cc(Br)c(-c2nnc(CCC(=O)c3nc4ccccc4[nH]3)o2)c(Br)c1`, the growth is 40.6%.

In the case of `O=C1C2CC3C(CC2C(=O)[N]1[Sn]([c]1ccccc1)([c]1ccccc1)[c]1ccccc1)C1(Cl)C(Cl)=C(Cl)C3(Cl)C1(Cl)Cl` (stereo not drawn), the growth is -95.3% (active).

Take `COc1ccc(/C=C(\C#N)c2cc3ccccc3n2C)cc1`: the growth was 51.2%.

`CC(C)(C)[Si](C)(C)OC1[C@@H](COC(=O)NC(=O)CCl)O[C@@H](n2cnc3c(N)ncnc32)[C@H]1O[Si](C)(C)C(C)(C)C` (stereo partly drawn): the growth is -17.9% (active).

With `Cc1cccc2c(=O)c3c(sc12)c(NCCCN)nc1ccccc13`, the growth was 65.9%.

With `COc1cc(Cn2cc(F)c(=O)[nH]c2=O)cc(OC)c1`, the growth was 95.4% [50 µM].

As to `Cc1nc2ccc(Cl)cc2n1C`, the growth is 103%.

Take `CCN1CCN(c2ccc(Nc3ncc4ccc5ncn(C(C)C)c5c4n3)nc2)CC1`: the growth was -24.7% (active).

On to `COc1ccc(/C=C2\Oc3cc(C)c(Cl)cc3C2=O)cc1OC`, for which the growth is 89.1%.

As to `COc1ccc(-n2ncc3c2ccc2cc(S(=O)(=O)c4ccccc4)c(=O)n(C)c23)cc1`, the growth was 67.8%.

Consider `NC(=O)c1cc(Cl)ccc1NC(=O)COc1ccccc1`, for which the growth was 43.8%.

For the compound `Nc1ccccc1-c1n[nH]c(=O)[nH]c1=O`, the growth is 111%.

In the case of `Cn1c2ccccc2c2nn(C(=O)c3ccccc3)c(=O)nc21`, the growth was 114%.

Another assay relates to MDA-MB-435 melanoma. Described as above. The following applies: 10 µM unless noted.
On to `COc1cc2cc(Oc3ccc(NC(=O)Nc4ccc(Cl)c(C(F)(F)F)c4)cc3)c(C)nc2cc1OCCN1CCCCC1`, for which the growth was -95.9% (active).

As for `COc1ccc(/C=C2\SC(=O)N(CN3CCN(c4cc5c(cc4F)c(=O)c(C(=O)O)cn5C4CC4)CC3)C2=O)cc1`, the growth was 98%.

On to `CCCCC/C=C\C/C=C/CCCCCCCCNC(=O)Nc1ccc([N+](=O)[O-])cc1`, for which the growth is 68.3%.

Turning to `COc1ccc(/C=C/C(=O)N2CCC(O)CC2)cc1OC1CCCC1`, the growth is 103%.

Turning to `O=C(c1ccccc1)C(Br)C(Br)c1cccc([N+](=O)[O-])c1` (stereo not drawn), the growth is 22.5%.

As for `CCOC(=O)c1cnn(CC(O)c2ccc(F)cc2)c1NC(=O)Nc1ccccc1F` (stereo not drawn), the growth was 102%.

With `CC1CCCCN1S(=O)(=O)c1ccc(CN=C=S)cc1` (stereo not drawn), the growth was 47.2%.

As to `COc1ccc(OC)c(/C=C2\Oc3cc(O)ccc3C2=O)c1`, the growth is 82.7%.

Take `CCCCC1COc2cccc3c(SCC(=O)N(C)c4cccc5ccccc45)cc[n+]1c23` (stereo not drawn): the growth was 103%.

Turning to `Brc1ccc(Br)nn1`, the growth is -96.3% (active).

Take `Cn1c2ccccc2c2nn(Cc3ccccc3)c(=O)nc21`: the growth is 112%.

Take `COc1ccc(/C=N/NC(=O)c2cnn3c2NC(c2ccccc2)C3)cc1OC1CCCC1` (stereo not drawn): the growth is 61.7%.

In the case of `CCOC(=O)c1[nH]c2cc(Cl)ccc2c1[C@@H](C(=O)NC(C)(C)C)N(CC)C(=O)CCCCC#Cc1cccc2c1CN(C1CCC(=O)NC1=O)C2=O` (stereo partly drawn), the growth was 18.1%.

On to `Nc1nc(N)c(N=Nc2c(Br)cc(S(N)(=O)=O)cc2Br)c(N)n1`, for which the growth is 48.3%.

On to `O=C1/C(=C/c2ccc([N+](=O)[O-])cc2)Oc2ccc(O)cc21`, for which the growth is 95%.

On to `COc1ccc(/C=N\N2CCOCC2)cc1OC1CCCC1`, for which the growth is 106%.

For the compound `O=C(Nc1ccccc1O)c1ccc(NS(=O)(=O)c2cccc3cccnc23)cc1`, the growth is 32.6%.

On to `COc1cc(/C=N/NC(=O)c2cnn3c2NC(c2ccccc2)C3)cc(OC)c1OC` (stereo not drawn), for which the growth is -15.9% (active).

On to `O=S(=O)(Nc1ccccc1Cl)c1ccc(-c2cnc(C3CC3)o2)cc1`, for which the growth was -35.2% (active).

With `Cn1c2c(cc(S(=O)(=O)c3ccccc3)c1=O)CCc1c-2cnn1-c1cccc(Cl)c1`, the growth was 87.9%.

For `Fc1c[c-]c(-c2ccccn2)c(F)c1.Fc1c[c-]c(-c2ccccn2)c(F)c1.[Cl][Pt+].[Cl][Pt+].c1ccc([PH+](C[PH+](c2ccccc2)c2ccccc2)c2ccccc2)cc1`, the growth is 5.73% (active).

On to `CCOC(=O)n1cc(C2=C(c3cn(C)c4ccccc34)COC2=O)c2ccccc21`, for which the growth is -22.2% (active).

On to `CSC1=CC(=O)c2ccccc2C1=O`, for which the growth was 89.4%.

As to `Cc1c(C(=O)Nc2nc(-c3ccccc3)cs2)nnn1-c1ccccc1Br`, the growth is 20.1% [50 µM].

`COc1ccc(/C=N/OCC(O)CNCc2ccccc2)cc1OC1CCCC1` (stereo not drawn): the growth was 99.4%.

For `O=C(N/N=C/c1ccc(OC(F)F)c(OC2CCCC2)c1)c1cnn2c1NC(c1ccccc1)C2` (stereo not drawn), the growth is 18%.

Consider `Nc1cc(Br)c(-c2nnc(CCC(=O)c3nc4ccccc4[nH]3)o2)c(Br)c1`, for which the growth is 5.71% (active).

`O=C1C2CC3C(CC2C(=O)[N]1[Sn]([c]1ccccc1)([c]1ccccc1)[c]1ccccc1)C1(Cl)C(Cl)=C(Cl)C3(Cl)C1(Cl)Cl` (stereo not drawn): the growth was -96.4% (active).

Regarding `COc1ccc(/C=C(\C#N)c2cc3ccccc3n2C)cc1`, the growth was -49.1% (active).

On to `CC(C)(C)[Si](C)(C)OC1[C@@H](COC(=O)NC(=O)CCl)O[C@@H](n2cnc3c(N)ncnc32)[C@H]1O[Si](C)(C)C(C)(C)C` (stereo partly drawn), for which the growth is -28.2% (active).

In the case of `Cc1cccc2c(=O)c3c(sc12)c(NCCCN)nc1ccccc13`, the growth was -75.4% (active).

For `COc1cc(Cn2cc(F)c(=O)[nH]c2=O)cc(OC)c1`, the growth was 109% [50 µM].

Regarding `Cc1nc2ccc(Cl)cc2n1C`, the growth is 109%.

Consider `CCN1CCN(c2ccc(Nc3ncc4ccc5ncn(C(C)C)c5c4n3)nc2)CC1`, for which the growth was 0.992% (active).

Turning to `COc1ccc(/C=C2\Oc3cc(C)c(Cl)cc3C2=O)cc1OC`, the growth was 96.6%.

As to `COc1ccc(-n2ncc3c2ccc2cc(S(=O)(=O)c4ccccc4)c(=O)n(C)c23)cc1`, the growth is 90.3%.

With `NC(=O)c1cc(Cl)ccc1NC(=O)COc1ccccc1`, the growth is -56.9% (active).

On to `Nc1ccccc1-c1n[nH]c(=O)[nH]c1=O`, for which the growth is 100%.

Consider `Cn1c2ccccc2c2nn(C(=O)c3ccccc3)c(=O)nc21`, for which the growth is 105%.
